The results in this text go back to paper PMC7862700, “An all-to-all approach to the identification of sequence-specific readers for epigenetic DNA modifications on cytosine”.

Assay in all cases: DAPPL (digital affinity profiling via proximity ligation, sequencing); 10 mM Tris-HCl pH 7.5, 50 mM NaCl, 1 mM DTT, 4% glycerol, room temperature, 30 min; GST-TFs on glutathione beads, 16-mer random dsDNA library, 0.1% formaldehyde crosslink after washing; high values mean tight binding
Test [1] deals with T1, FEV (Homo sapiens, UniProt Q99581 1-238).
T1 sequence: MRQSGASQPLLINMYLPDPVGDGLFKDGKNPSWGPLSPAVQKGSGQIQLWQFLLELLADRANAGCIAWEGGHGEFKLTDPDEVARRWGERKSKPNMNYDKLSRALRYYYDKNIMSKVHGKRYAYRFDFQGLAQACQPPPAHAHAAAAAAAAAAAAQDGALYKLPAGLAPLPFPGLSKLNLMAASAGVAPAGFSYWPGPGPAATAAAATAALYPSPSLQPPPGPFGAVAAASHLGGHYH
To be noted: protein: recombinant; tags: N-terminal GST; dsDNA, one strand shown. The method, boiled down: (§1)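 Yeast served to express human transcription factors as GST fusions, which were then captured on glutathione beads and labelled with DNA barcodes. Pooled with a tag-only sample, they were incubated with 200 nmole of a 16-mer random double-stranded DNA library for 30 min at room temperature in Tris/NaCl/DTT/glycerol buffer, washed, crosslinked with 0.1% formaldehyde, ligated by proximity, amplified by PCR and sequenced. Dividing each hexamer's read frequency for a factor by its frequency for the tag-only sample gives the binding signal.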

The target in test [2] is ETV5 (Homo sapiens, UniProt P41161 1-510). The settings on record: protein: recombinant; tags: N-terminal GST; dsDNA, one strand shown. The method, boiled down: as §1
ETV5, sequence (P41161 whole entry): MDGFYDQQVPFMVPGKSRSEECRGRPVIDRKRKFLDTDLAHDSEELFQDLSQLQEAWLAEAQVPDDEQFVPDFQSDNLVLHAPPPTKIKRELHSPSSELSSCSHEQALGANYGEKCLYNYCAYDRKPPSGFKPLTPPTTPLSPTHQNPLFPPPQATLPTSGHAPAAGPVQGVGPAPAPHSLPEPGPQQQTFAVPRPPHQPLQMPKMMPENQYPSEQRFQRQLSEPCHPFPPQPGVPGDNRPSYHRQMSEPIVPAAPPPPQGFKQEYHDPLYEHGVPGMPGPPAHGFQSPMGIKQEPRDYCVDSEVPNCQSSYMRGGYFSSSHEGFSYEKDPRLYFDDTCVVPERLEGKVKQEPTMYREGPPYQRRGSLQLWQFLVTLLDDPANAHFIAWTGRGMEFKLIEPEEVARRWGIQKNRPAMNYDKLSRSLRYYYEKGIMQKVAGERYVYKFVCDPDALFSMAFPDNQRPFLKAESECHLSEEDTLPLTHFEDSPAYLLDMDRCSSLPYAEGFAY
The target in test [3] is HSF1 (Homo sapiens, UniProt Q00613 1-529). To be noted: protein: recombinant; tags: N-terminal GST; chain copies: 3; dsDNA, one strand shown. The method, boiled down:
as §1

For test [4], the target named is T2, SPIC (Homo sapiens, UniProt Q8N5J4 1-248).
T2 sequence: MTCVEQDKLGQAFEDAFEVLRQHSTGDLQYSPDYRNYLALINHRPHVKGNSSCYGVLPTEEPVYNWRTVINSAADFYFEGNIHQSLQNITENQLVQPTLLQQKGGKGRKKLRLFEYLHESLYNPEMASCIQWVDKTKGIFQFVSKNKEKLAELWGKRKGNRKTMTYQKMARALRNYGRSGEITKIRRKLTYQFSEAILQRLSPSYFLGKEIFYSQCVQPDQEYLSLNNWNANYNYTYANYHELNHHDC
To be noted: protein: recombinant; tags: N-terminal GST; dsDNA, one strand shown. The method, boiled down:
as §1

For test [5], the target named is ELF4 (Homo sapiens, UniProt Q99607 1-663). The settings on record: protein: recombinant; tags: N-terminal GST; dsDNA, one strand shown. The method, boiled down:
as §1

For test [6], the target named is T3, ELK4 (Homo sapiens, UniProt P28324-2 1-405).
T3 sequence: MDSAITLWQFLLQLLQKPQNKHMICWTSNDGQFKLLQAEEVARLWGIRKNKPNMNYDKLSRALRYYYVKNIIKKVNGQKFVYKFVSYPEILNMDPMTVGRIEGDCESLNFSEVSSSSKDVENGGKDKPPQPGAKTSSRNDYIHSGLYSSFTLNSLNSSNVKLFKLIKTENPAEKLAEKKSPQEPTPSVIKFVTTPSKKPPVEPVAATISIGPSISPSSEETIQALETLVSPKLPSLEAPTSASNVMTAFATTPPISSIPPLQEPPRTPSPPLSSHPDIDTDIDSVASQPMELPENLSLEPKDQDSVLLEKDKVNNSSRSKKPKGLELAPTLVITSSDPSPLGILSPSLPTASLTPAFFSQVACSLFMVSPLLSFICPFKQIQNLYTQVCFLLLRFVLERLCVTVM
To be noted: protein: recombinant; tags: N-terminal GST; dsDNA, one strand shown. The method, boiled down:
as §1

For test [7], the target named is T4, ETV2 (Homo sapiens, UniProt O00321 1-342).
T4 sequence: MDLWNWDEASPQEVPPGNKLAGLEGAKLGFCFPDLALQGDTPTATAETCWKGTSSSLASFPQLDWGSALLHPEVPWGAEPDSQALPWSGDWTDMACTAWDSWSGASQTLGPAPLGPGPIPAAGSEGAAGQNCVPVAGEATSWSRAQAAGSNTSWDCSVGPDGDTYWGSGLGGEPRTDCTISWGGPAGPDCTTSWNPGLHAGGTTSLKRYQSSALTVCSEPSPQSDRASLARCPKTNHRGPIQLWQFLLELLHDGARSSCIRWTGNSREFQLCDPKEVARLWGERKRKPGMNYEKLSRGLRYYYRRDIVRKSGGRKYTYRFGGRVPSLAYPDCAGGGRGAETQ
The settings on record: protein: recombinant; tags: N-terminal GST; dsDNA, one strand shown. The method, boiled down: as §1

For test [8], the target named is T5, ELF3 (Homo sapiens, UniProt P78545 1-371).
T5 sequence: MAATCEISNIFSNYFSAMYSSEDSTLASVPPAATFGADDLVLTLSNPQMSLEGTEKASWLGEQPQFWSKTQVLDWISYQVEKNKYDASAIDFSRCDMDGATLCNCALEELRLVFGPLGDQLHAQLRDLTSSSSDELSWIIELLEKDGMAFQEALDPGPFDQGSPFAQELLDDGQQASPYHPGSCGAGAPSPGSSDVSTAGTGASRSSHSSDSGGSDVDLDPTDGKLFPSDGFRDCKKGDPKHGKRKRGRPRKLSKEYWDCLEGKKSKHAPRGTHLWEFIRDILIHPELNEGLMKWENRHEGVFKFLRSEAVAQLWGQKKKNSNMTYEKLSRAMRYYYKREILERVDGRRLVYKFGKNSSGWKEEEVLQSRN
To be noted: protein: recombinant; tags: N-terminal GST; dsDNA, one strand shown. The method, boiled down:
as §1

Test [9] concerns the target CRX (Homo sapiens, UniProt O43186 1-299). To be noted: protein: recombinant; tags: N-terminal GST; dsDNA, one strand shown. The method, boiled down: as §1
Test [10] has as its target ETV1 (Homo sapiens, UniProt P50549 1-477). To be noted: protein: recombinant; tags: N-terminal GST; dsDNA, one strand shown. The method, boiled down:
as §1

The target in test [11] is T6, ERF (Homo sapiens, UniProt P50548 1-548).
T6 sequence: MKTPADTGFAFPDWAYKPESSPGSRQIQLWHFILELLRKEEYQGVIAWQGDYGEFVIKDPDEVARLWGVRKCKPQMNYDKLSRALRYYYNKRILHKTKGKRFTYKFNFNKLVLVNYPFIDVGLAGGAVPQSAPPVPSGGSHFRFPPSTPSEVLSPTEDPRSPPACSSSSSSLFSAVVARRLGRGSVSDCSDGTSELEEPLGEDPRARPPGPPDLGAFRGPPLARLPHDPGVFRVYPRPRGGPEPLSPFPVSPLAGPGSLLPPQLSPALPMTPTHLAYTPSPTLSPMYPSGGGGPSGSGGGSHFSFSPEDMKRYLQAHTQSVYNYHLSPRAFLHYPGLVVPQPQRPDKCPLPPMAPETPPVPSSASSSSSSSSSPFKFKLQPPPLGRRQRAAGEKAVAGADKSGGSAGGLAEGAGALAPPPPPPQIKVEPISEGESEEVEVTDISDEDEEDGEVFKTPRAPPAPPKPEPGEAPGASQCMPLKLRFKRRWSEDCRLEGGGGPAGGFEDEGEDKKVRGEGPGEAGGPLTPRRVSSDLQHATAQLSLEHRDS
To be noted: protein: recombinant; tags: N-terminal GST; dsDNA, one strand shown. The method, boiled down: as §1

Test [12] deals with T7, ETV3L (Homo sapiens, UniProt Q6ZN32 1-361).
T7 sequence: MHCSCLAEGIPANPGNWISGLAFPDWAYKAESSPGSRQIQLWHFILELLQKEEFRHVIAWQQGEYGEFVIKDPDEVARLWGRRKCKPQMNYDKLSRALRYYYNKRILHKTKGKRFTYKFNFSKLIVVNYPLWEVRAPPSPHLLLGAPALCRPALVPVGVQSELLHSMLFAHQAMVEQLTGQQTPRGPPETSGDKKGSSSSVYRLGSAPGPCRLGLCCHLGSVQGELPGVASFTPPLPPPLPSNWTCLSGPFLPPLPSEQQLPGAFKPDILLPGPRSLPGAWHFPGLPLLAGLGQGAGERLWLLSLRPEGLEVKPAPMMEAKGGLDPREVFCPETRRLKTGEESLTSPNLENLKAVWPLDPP
To be noted: protein: recombinant; tags: N-terminal GST; dsDNA, one strand shown. The method, boiled down: as §1

In test [13] the target is T8, ETS2 (Homo sapiens, UniProt P15036 1-469).
T8 sequence: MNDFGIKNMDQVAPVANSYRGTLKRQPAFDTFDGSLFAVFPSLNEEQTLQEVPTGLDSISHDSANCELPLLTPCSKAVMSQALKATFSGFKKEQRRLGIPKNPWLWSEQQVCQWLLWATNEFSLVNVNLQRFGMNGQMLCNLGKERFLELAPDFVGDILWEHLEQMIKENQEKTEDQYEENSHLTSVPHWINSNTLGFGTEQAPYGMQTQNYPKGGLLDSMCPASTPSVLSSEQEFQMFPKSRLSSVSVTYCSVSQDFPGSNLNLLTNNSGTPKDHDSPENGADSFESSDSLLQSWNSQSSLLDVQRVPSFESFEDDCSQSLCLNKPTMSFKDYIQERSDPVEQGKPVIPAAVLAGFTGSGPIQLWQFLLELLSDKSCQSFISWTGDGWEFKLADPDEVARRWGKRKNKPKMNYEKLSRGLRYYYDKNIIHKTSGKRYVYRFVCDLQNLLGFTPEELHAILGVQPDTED
To be noted: protein: recombinant; tags: N-terminal GST; dsDNA, one strand shown. The method, boiled down: as §1

Test [14] deals with T9, SPDEF (Homo sapiens, UniProt O95238 1-335).
T9 sequence: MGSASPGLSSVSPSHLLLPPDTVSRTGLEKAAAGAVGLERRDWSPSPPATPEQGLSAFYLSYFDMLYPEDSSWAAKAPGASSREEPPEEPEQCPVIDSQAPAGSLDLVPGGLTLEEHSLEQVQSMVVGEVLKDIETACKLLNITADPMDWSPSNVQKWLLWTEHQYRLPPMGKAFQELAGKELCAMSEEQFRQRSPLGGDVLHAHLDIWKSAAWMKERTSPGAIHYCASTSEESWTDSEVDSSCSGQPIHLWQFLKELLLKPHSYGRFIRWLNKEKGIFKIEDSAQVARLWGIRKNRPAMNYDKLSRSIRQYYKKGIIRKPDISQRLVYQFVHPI
To be noted: protein: recombinant; tags: N-terminal GST; dsDNA, one strand shown. The method, boiled down: as §1

Test [15] concerns the target T10, ETV7 (Homo sapiens, UniProt Q9Y603 1-341).
T10 sequence: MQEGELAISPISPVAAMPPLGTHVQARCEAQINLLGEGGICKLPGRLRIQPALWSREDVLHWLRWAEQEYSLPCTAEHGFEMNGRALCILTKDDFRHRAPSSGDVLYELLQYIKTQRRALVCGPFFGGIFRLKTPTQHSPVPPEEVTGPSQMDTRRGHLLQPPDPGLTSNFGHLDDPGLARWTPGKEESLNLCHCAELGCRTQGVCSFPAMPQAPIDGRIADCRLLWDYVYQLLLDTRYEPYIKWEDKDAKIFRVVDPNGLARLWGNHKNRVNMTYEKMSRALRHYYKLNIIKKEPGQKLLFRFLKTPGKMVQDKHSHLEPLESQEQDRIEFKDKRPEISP
The settings on record: protein: recombinant; tags: N-terminal GST; dsDNA, one strand shown. The method, boiled down:
as §1

Test [16] addresses T11, ELF5 (Homo sapiens, UniProt Q9UKW6-2 1-255).
T11 sequence: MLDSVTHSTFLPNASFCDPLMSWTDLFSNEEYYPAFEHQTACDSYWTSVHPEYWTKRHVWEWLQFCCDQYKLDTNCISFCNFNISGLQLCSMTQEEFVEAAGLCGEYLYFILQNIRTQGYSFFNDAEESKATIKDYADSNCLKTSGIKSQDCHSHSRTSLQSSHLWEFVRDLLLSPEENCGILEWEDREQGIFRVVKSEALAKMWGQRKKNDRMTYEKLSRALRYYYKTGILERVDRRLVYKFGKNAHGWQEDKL
The settings on record: protein: recombinant; tags: N-terminal GST; dsDNA, one strand shown. The method, boiled down:
as §1

The target of test [17] is T12, ETV3 (Homo sapiens, UniProt P41162-2 1-143).
T12 sequence: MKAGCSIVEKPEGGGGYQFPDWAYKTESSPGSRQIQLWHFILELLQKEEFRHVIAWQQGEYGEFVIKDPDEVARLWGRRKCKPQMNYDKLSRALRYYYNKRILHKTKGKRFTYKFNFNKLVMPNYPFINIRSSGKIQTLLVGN
The settings on record: protein: recombinant; tags: N-terminal GST; dsDNA, one strand shown. The method, boiled down:
as §1

Test [18] concerns the target ETV6 (Homo sapiens, UniProt P41212 1-452). The settings on record: protein: recombinant; tags: N-terminal GST; dsDNA, one strand shown. The method, boiled down:
as §1

ELF4, sequence (Q99607 whole entry): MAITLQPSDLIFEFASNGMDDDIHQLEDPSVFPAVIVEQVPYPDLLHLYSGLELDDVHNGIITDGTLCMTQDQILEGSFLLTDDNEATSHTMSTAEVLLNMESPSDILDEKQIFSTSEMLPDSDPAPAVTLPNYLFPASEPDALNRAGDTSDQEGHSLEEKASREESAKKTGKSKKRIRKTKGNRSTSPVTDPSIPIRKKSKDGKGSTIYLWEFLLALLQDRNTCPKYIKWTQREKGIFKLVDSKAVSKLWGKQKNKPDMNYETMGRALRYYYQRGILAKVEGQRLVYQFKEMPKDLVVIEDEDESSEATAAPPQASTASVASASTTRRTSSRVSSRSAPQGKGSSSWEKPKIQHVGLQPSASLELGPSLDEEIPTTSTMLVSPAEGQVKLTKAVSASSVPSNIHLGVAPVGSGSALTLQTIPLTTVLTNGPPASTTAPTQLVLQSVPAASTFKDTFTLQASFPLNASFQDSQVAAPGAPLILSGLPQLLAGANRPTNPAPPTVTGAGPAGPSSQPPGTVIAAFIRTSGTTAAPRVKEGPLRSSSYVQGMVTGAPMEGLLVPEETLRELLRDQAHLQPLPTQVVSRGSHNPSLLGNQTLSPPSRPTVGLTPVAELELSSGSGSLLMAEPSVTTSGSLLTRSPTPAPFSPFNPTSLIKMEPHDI
HSF1, sequence (Q00613 whole entry): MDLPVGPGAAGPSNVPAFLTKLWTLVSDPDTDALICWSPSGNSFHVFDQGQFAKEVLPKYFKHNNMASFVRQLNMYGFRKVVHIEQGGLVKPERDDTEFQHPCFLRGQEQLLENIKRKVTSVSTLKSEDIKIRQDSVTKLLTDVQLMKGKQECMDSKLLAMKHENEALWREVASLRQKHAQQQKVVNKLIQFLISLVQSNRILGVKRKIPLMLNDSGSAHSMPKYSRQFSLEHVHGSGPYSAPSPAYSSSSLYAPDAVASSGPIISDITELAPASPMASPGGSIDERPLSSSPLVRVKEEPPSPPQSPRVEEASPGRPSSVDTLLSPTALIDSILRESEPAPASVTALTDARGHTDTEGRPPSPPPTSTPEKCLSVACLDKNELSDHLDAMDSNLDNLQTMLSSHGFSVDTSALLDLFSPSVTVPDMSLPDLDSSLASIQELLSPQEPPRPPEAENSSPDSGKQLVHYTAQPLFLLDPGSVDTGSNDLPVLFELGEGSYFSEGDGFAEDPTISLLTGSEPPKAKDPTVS
CRX, sequence (O43186 whole entry): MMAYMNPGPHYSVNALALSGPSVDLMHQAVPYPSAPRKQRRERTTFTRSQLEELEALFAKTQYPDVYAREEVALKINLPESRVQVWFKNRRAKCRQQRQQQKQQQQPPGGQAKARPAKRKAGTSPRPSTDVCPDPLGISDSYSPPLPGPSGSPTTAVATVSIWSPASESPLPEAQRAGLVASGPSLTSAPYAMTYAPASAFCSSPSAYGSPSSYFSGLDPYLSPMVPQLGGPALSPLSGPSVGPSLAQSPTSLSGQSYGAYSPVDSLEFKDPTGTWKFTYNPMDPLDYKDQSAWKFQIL
ETV6, sequence (P41212 whole entry): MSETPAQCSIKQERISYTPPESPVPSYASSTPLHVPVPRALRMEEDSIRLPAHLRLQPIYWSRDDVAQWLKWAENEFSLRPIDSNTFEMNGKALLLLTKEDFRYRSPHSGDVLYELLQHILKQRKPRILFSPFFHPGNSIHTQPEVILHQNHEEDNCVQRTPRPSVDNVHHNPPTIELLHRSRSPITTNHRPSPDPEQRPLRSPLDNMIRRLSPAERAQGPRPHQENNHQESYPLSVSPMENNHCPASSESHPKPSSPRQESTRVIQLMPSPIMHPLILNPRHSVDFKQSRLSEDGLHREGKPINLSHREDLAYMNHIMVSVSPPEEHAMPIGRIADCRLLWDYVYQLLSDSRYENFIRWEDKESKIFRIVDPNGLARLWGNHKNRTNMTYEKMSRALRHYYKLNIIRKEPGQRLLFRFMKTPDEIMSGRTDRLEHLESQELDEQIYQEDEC
ETV1, sequence (P50549 whole entry): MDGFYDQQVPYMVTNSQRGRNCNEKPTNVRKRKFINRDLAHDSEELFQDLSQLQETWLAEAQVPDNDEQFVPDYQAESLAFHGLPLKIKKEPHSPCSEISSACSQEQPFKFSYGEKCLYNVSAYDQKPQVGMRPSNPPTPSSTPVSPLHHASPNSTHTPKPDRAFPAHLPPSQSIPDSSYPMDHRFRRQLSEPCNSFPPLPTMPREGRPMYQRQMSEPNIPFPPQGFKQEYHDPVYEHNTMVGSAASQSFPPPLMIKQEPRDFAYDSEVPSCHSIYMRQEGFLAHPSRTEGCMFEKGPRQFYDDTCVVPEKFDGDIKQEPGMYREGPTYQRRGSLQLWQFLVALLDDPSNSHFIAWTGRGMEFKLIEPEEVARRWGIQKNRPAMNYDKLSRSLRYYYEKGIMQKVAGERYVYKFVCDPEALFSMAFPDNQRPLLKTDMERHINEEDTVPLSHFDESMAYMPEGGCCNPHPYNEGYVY

Turning to ACTACG, the binding signal in test [1] was 1.34 fold enrichment (6-mer frequency, TF over GST control); in [2], 1.27 fold enrichment (6-mer frequency, TF over GST control); in test [3], 1.09 fold enrichment (6-mer frequency, TF over GST control); in [4] it was 1.12 fold enrichment (6-mer frequency, TF over GST control); in test [5], 1.26 fold enrichment (6-mer frequency, TF over GST control); in test [6], 1.32 fold enrichment (6-mer frequency, TF over GST control). In addition, the binding signal in test [7] is 1.33 fold enrichment (6-mer frequency, TF over GST control); in test [8], 1.28 fold enrichment (6-mer frequency, TF over GST control); in [9], 1.08 fold enrichment (6-mer frequency, TF over GST control); in test [10] it was 1.25 fold enrichment (6-mer frequency, TF over GST control); in test [11], 1.34 fold enrichment (6-mer frequency, TF over GST control); in [12], 1.31 fold enrichment (6-mer frequency, TF over GST control). Further, the binding signal was 1.26 fold enrichment (6-mer frequency, TF over GST control) in [13]; 1.27 fold enrichment (6-mer frequency, TF over GST control) in test [14]; 1.4 fold enrichment (6-mer frequency, TF over GST control) in [15]; 1.33 fold enrichment (6-mer frequency, TF over GST control) in test [16]; 1.35 fold enrichment (6-mer frequency, TF over GST control) in test [17]; 1.32 fold enrichment (6-mer frequency, TF over GST control) in test [18].
